# Source: PubChem BioAssay (NCI)
# About 79,000 compounds went through this panel and 15% of them were active in at least one assay; those are over-represented in the sample as a whole. Calls of active or inactive are those of the source. No stated cut-off is given here; in the data, active means growth inhibition above about 70%; inactive means the rest.
# Assay: NCI Yeast Anticancer Drug Screen. Data for the mec2-1 strain (AID 157)
# Conditions: S. cerevisiae mec2-1 strain, at 50.0 µM (retest, dose inferred, filed as 5.0), active compounds read high
# In short: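 mec2-1 yeast strain, carrying an alteration in DNA damage repair or cell cycle control, was exposed to compounds; growth inhibition was measured relative to vehicle-treated controls.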
row,Structure (SMILES),growth inhibition
1,COc1ccc2c(Cc3cc(Cl)ccc3O)cncc2c1O,60% (inactive)
2,Cc1ccc(NNC2=NC(=S)NC(=O)C2)cc1,98% (active)
3,CC#CC(=O)Nc1ccccc1CC(c1c[nH]c2ccccc12)c1c[nH]c2ccccc12,31% (inactive)
4,COC(=O)c1c2oc3c(C(=O)OC)cccc3nc-2cc(N)c1=O,56% (inactive)
5,CCCCCC(=O)NNc1ccccc1,76% (active)
6,CN(C)CCNc1ccc2nnn3c4ccc(O)cc4c(=O)c1c23,-4% (inactive)
7,COc1ccc2c(c1)C(=O)C[C@@H]1[C@](C)(C#N)CCC[C@]21C,2% (inactive)
8,CCC(=O)c1cc2ccccc2c2ccccc12,20% (inactive)
9,O=C1OCCCOC(=O)c2cc(ccc2O)OCC#CC#CCOc2ccc(O)c1c2,19% (inactive)
10,Nc1nc(Cl)cc(NCC2(CO)CC(CCCc3ccccc3)C2)n1 (stereo not given),7% (inactive)
11,NNC(=S)Nc1ccccc1,1% (inactive)
12,CCOC(=O)c1ccc(N=Cc2cc(Cl)cc(Cl)c2O)cc1,100% (active)
13,CC(C(=O)N1C(=O)N(C(=O)C(C)C(O)c2ccccc2)C(c2ccccc2)C1c1ccccc1)C(O)c1ccccc1 (stereo not given),92% (active)
14,CC(C)(C)CC(C)(C)N[P+](NC(C)(C)CC(C)(C)C)(NC(C)(C)CC(C)(C)C)NC(C)(C)CC(C)(C)C,99% (active)
15,C/C(=N\NC(=S)N1CCCC1)c1cnccn1,99% (active)
16,N=C(N)c1ccc(OCCCCOc2ccc(N)cc2Cl)cc1,79% (active)
17,CCCCCC(CN(C)C)C(O)/C=C\c1ccccc1 (stereo not given),-4% (inactive)
18,CC1(CO)CCCC2(C)C3=C(CCCC3)CCC12 (stereo not given),96% (active)
19,O=C(CCCl)Nc1cc2ccccc2oc1=O,-17% (inactive)
20,O=[N+]([O-])c1ccccc1N=Nc1c(O)[nH]c2cccc(C(F)(F)F)c12,81% (active)

row,Structure (SMILES),growth inhibition
1,CCCCCCCCC1OC1CCCCCCCC(=O)OCC1CO1 (stereo not given),-10% (inactive)
2,CCN(CC)CCNc1ccc(C)c2sc3c(OC)cccc3c(=O)c12,4% (inactive)
3,OC(CCN1CCOCC1)c1ccc(Sc2ccccc2)cc1 (stereo not given),21% (inactive)
4,[Cl-].[La+3].[O-]/N=C(\c1ccccc1)c1ccccn1.[O-]/N=C(\c1ccccc1)c1ccccn1.[O-]/N=C(\c1ccccc1)c1ccccn1,60% (inactive)
5,COc1ccc(NC(=O)CSC(N)=O)cc1,20% (inactive)
6,Fc1cccc(CSc2ncnc3c2ncn3C2CCCS2)c1 (stereo not given),87% (active)
7,CC/C(=C(\CC)c1ccc(OCCN2CCOCC2)cc1)c1ccc(OCCN2CCOCC2)cc1,62% (inactive)
8,O=[N+]([O-])c1c(Cl)ccc2nsnc12,97% (active)
9,COc1ccccc1NC(=O)/C(=C\N1C(=O)/C(=C/c2cc(OC)c(OC)c(OC)c2)SC1=S)C(C)=O,14% (inactive)
10,O=CNC(CCCC(=O)O)Cc1cc2ccccc2c2ccccc12 (stereo not given),31% (inactive)
11,C=C1CC2(CCCC3(CC(=C)C(=O)O3)C2(C)C)OC1=O (stereo not given),98% (active)
12,CCOC(=O)Nc1cc(NC(C)/C(=N/O)c2ccccc2)c([N+](=O)[O-])c(N)n1 (stereo not given),47% (inactive)
13,O=C(N=Nc1cccc(Cl)c1)NNc1cccc(Cl)c1,99% (active)
14,Oc1ccc2c(ccc3ccccc32)c1,100% (active)
15,CCc1cccc(C(C)(C)C)c1NC(=S)/N=C/C(C(=O)c1ccccc1)=C(\O)c1ccccc1,66% (inactive)
16,NC(=S)N/N=C/c1cn(CCCl)c2ccccc12,49% (inactive)
17,COC1=Nc2ccccc2S(=O)(=O)C=C1,79% (active)
18,O=C1C2C3C=CC(C3)C2C(=NS(=O)(=O)c2ccccc2)C2C3C=CC(C3)C12 (stereo not given),0% (inactive)
19,NC(=Nc1ccccc1)c1ccc2c(c1)c1c(n2Cc2ccccc2)CCCC1,97% (active)
20,NN=C(CC(O)(C(F)(F)Cl)C(F)(F)Cl)CC(O)(C(F)(F)Cl)C(F)(F)Cl,99% (active)

# Same assay, conditions: S. cerevisiae mec2-1 strain, at 50.0 µM, active compounds read high
row,Structure (SMILES),growth inhibition
1,COc1ccc2c(Cc3cc(Cl)ccc3O)cncc2c1O,31.6% (inactive)
2,Cc1ccc(NNC2=NC(=S)NC(=O)C2)cc1,96.9% (active)
3,CC#CC(=O)Nc1ccccc1CC(c1c[nH]c2ccccc12)c1c[nH]c2ccccc12,55.1% (inactive)
4,COC(=O)c1c2oc3c(C(=O)OC)cccc3nc-2cc(N)c1=O,25.7% (inactive)
5,CCCCCC(=O)NNc1ccccc1,42.6% (inactive)
6,CN(C)CCNc1ccc2nnn3c4ccc(O)cc4c(=O)c1c23,-3.1% (inactive)
7,COc1ccc2c(c1)C(=O)C[C@@H]1[C@](C)(C#N)CCC[C@]21C,-4.95% (inactive)
8,CCC(=O)c1cc2ccccc2c2ccccc12,39% (inactive)
9,O=C1OCCCOC(=O)c2cc(ccc2O)OCC#CC#CCOc2ccc(O)c1c2,8.75% (inactive)
10,Nc1nc(Cl)cc(NCC2(CO)CC(CCCc3ccccc3)C2)n1 (stereo not given),-6.6% (inactive)
11,NNC(=S)Nc1ccccc1,79.9% (active)
12,CCOC(=O)c1ccc(N=Cc2cc(Cl)cc(Cl)c2O)cc1,88.5% (active)
13,CC(C(=O)N1C(=O)N(C(=O)C(C)C(O)c2ccccc2)C(c2ccccc2)C1c1ccccc1)C(O)c1ccccc1 (stereo not given),91.5% (active)
14,CC(C)(C)CC(C)(C)N[P+](NC(C)(C)CC(C)(C)C)(NC(C)(C)CC(C)(C)C)NC(C)(C)CC(C)(C)C,88.3% (active)
15,C/C(=N\NC(=S)N1CCCC1)c1cnccn1,99% (active)
16,N=C(N)c1ccc(OCCCCOc2ccc(N)cc2Cl)cc1,7.85% (inactive)
17,CCCCCC(CN(C)C)C(O)/C=C\c1ccccc1 (stereo not given),48.6% (inactive)
18,CC1(CO)CCCC2(C)C3=C(CCCC3)CCC12 (stereo not given),52.1% (inactive)
19,O=C(CCCl)Nc1cc2ccccc2oc1=O,15.9% (inactive)
20,O=[N+]([O-])c1ccccc1N=Nc1c(O)[nH]c2cccc(C(F)(F)F)c12,18.5% (inactive)

row,Structure (SMILES),growth inhibition
1,CCCCCCCCC1OC1CCCCCCCC(=O)OCC1CO1 (stereo not given),-18.7% (inactive)
2,CCN(CC)CCNc1ccc(C)c2sc3c(OC)cccc3c(=O)c12,9.75% (inactive)
3,OC(CCN1CCOCC1)c1ccc(Sc2ccccc2)cc1 (stereo not given),98.9% (active)
4,[Cl-].[La+3].[O-]/N=C(\c1ccccc1)c1ccccn1.[O-]/N=C(\c1ccccc1)c1ccccn1.[O-]/N=C(\c1ccccc1)c1ccccn1,40.2% (inactive)
5,COc1ccc(NC(=O)CSC(N)=O)cc1,23.2% (inactive)
6,Fc1cccc(CSc2ncnc3c2ncn3C2CCCS2)c1 (stereo not given),90% (active)
7,CC/C(=C(\CC)c1ccc(OCCN2CCOCC2)cc1)c1ccc(OCCN2CCOCC2)cc1,70.5% (active)
8,O=[N+]([O-])c1c(Cl)ccc2nsnc12,99.2% (active)
9,COc1ccccc1NC(=O)/C(=C\N1C(=O)/C(=C/c2cc(OC)c(OC)c(OC)c2)SC1=S)C(C)=O,13.4% (inactive)
10,O=CNC(CCCC(=O)O)Cc1cc2ccccc2c2ccccc12 (stereo not given),95% (active)
11,C=C1CC2(CCCC3(CC(=C)C(=O)O3)C2(C)C)OC1=O (stereo not given),38.4% (inactive)
12,CCOC(=O)Nc1cc(NC(C)/C(=N/O)c2ccccc2)c([N+](=O)[O-])c(N)n1 (stereo not given),59.5% (inactive)
13,O=C(N=Nc1cccc(Cl)c1)NNc1cccc(Cl)c1,90.6% (active)
14,Oc1ccc2c(ccc3ccccc32)c1,97.3% (active)
15,CCc1cccc(C(C)(C)C)c1NC(=S)/N=C/C(C(=O)c1ccccc1)=C(\O)c1ccccc1,55.3% (inactive)
16,NC(=S)N/N=C/c1cn(CCCl)c2ccccc12,19.8% (inactive)
17,COC1=Nc2ccccc2S(=O)(=O)C=C1,98.5% (active)
18,O=C1C2C3C=CC(C3)C2C(=NS(=O)(=O)c2ccccc2)C2C3C=CC(C3)C12 (stereo not given),89.8% (active)
19,NC(=Nc1ccccc1)c1ccc2c(c1)c1c(n2Cc2ccccc2)CCCC1,99.2% (active)
20,NN=C(CC(O)(C(F)(F)Cl)C(F)(F)Cl)CC(O)(C(F)(F)Cl)C(F)(F)Cl,99.2% (active)
